Test results: PubChem BioAssay AID574 (The Scripps Research Institute Molecular Screening Center, 2007)
The whole screen tested about 65,000 compounds, of which about 450 (0.69%) were called active. The entries come from a sample that favours actives as a whole. Unmarked numbers belong to inactive results.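 How the source made its calls: active means activation above a set limit, the screen-wide mean activation plus 3 SD (cut at about 8.5% in these data); inactive means the rest.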

Biological target: 5-hydroxytryptamine receptor 1E (Homo sapiens) (UniProt P28566)
Sequence (P28566 whole entry, looked up): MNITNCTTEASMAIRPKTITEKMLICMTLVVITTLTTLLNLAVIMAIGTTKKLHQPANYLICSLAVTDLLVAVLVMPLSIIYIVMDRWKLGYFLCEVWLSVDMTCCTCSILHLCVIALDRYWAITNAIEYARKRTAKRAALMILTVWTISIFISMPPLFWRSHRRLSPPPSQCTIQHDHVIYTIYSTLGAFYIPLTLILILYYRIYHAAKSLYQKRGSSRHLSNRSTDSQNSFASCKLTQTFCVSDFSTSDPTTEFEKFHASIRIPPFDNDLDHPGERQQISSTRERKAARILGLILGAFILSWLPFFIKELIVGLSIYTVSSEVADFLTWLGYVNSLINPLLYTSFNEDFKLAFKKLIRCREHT
Assay: activation of human serotonin 5HT1E receptor – cell-based, HTS, primary screen (AID 574);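 further: 100% = positive control agonist at 1 µM giving full maximal response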
Conditions: CHO 5-HT1E Ga15 NFAT-bla reporter, FRET; at 6 µM; hits give high values

| SMILES | activation |
| --- | --- |
| CC[N+]1(C)CCCC(OC(=O)C(O)(c2ccccc2)c2ccccc2)C1 (stereo not given) | -0.1% |
| c1ccc2sc(C3CCCNC3)nc2c1 (stereo not given) | 98.8% (active) |
| CC(=NC1CCN(Cc2ccccc2)CC1)c1c(O)n(C)c(=O)n(C)c1=O | 0% |
| Cc1ccc(P(=S)(c2ccc(C)o2)N2CCOCC2)o1 | -1.7% |
| CCOP(=S)(OCC)SCOC(=O)NCC(=O)OC | -0.2% |
| O=C1NC(=O)C(C/C=C/c2ccccc2)C(=O)N1 | 0.1% |
| COc1ccccc1CN1CCN(C(=O)Cc2ccccc2)CC1 | -0.5% |
| CC(C)c1ccc(OCC(=O)N2CCN(C)CC2)c(Br)c1 | -1.2% |
| Fc1cccc(F)c1CN1CCN(Cc2c(F)cccc2F)CC1 | 1.1% |
| COc1ccc(CN2CCN(c3ccccc3F)CC2)c(OC)c1 | 54.1% (active) |
